The source of these data is ChEMBL document CHEMBL4513146, “CO-ADD screening of Karazin Kharkiv National University (Ukraine) compounds”.

The test system of one test is Klebsiella pneumoniae. The settings on record: Concentration 32 ug.mL-1;; ASSAY_TEST Inhibition of Bacterial Growth; detection method Absorption (OD600); MEDIA CAMHB; plate type 384well; NBS; CORNING #3640; time 18 hr.
The test system of the next test is Candida albicans. To be noted: Concentration 32 ug.mL-1; ASSAY_TEST Inhibition of Fungal Growth; detection method Absorption (OD530).
A further test has as its system Cryptococcus neoformans. To be noted: Concentration 32 ug.mL-1; ASSAY_TEST Inhibition of Fungal Growth; detection method Resazurin; Absorption (OD600-OD570); plate type 384well; NBS; CORNING #3640.

Results with a measured potency or affinity are listed apart.

As a reminder, the Inhibition is the change of the read-out against control, counted positive when it falls. Turning to `COc1cccc(CN(c2ccc(C)c(F)c2)S(=O)(=O)c2ccc3nncn3c2)c1`, the results for the Inhibition in the test on Klebsiella pneumoniae, in the test with Candida albicans and with Cryptococcus neoformans were 1.02%, -0.35% and -8.8%, respectively.

`COc1cccc(CN(c2cccc(F)c2)S(=O)(=O)c2ccc3nnc(C)n3c2)c1`: the Inhibition is 3.28% with Klebsiella pneumoniae, 3.11% with Candida albicans and -1.07% with Cryptococcus neoformans.

Take `COc1cc(NC(=O)C(C)Sc2nnc3c(=O)n(-c4ccccc4OC)ccn23)cc(OC)c1` (stereo unspecified): the Inhibition was 11.13% with Klebsiella pneumoniae, 1.4% with Candida albicans and -7.6% in the test with Cryptococcus neoformans.

For `COc1ccc(NC(=O)c2ccc3nn(CC(=O)Nc4ccc(C(C)=O)cc4)c(=O)n3c2)cc1`, the Inhibition in the test with Klebsiella pneumoniae was 4.63%; in the test with Candida albicans it was 12.89%; in the test with Cryptococcus neoformans, -6.52%.

On to `O=C(Cn1nc2c(Sc3cccc(F)c3)nccn2c1=O)Nc1cccc(C(F)(F)F)c1`, for which the Inhibition was 14.77% in the test with Klebsiella pneumoniae, -0.63% in the test on Candida albicans and -9.77% in the test on Cryptococcus neoformans.

With `Cc1nnc2c(=O)n(CC(=O)Nc3ccc(Cl)cc3)c3ccccc3n12`, the Inhibition is 4.43% in the test on Klebsiella pneumoniae, -0.59% with Candida albicans and -11.19% with Cryptococcus neoformans.

`C=Cc1ccc(CN(c2ccc(F)c(F)c2)S(=O)(=O)c2cccn3cnnc23)cc1`: the Inhibition in the test on Klebsiella pneumoniae is 8.42%; in the test with Candida albicans, 2.5%; in the test on Cryptococcus neoformans, -8.63%.

For the molecule `COc1ccccc1-n1ccn2c(SCc3ccccc3Cl)nnc2c1=O`, the Inhibition in the test on Klebsiella pneumoniae is 10.5%; in the test with Candida albicans it was 2.3%; in the test on Cryptococcus neoformans, -11.71%.

Take `COc1ccc(CN(c2ccc(F)cc2)S(=O)(=O)c2cccn3cnnc23)cc1F`: the values for the Inhibition with Klebsiella pneumoniae, in the test with Candida albicans and with Cryptococcus neoformans were 9.98%, 3.76% and -9.79%, respectively.

Regarding `Cc1ccc(-c2cc3c4nn(CC(=O)Nc5cccc(C)c5C)c(=O)n4ccn3n2)cc1C`, the Inhibition with Klebsiella pneumoniae is on record as 14.55%; with Candida albicans, 0.02%; in the test on Cryptococcus neoformans it was -23.37%.

With `CCc1nnc2c(SCC(=O)Nc3ccc(OC)c(Cl)c3)nc3ccccc3n12`, the Inhibition in the test with Klebsiella pneumoniae is 11.84%; in the test with Candida albicans, 5.38%; with Cryptococcus neoformans it was -21.55%.

On to `Cc1ccc(Sc2nccn3c(=O)n(CC(=O)Nc4cccc(Br)c4)nc23)c(C)c1`, for which the Inhibition is reported as 7.97% with Klebsiella pneumoniae, 8.72% in the test on Candida albicans and -18.33% in the test on Cryptococcus neoformans.

For the molecule `CCOc1ccc(-n2ccn3c(SCC(=O)Nc4cc(F)ccc4F)nnc3c2=O)cc1`, the Inhibition in the test with Klebsiella pneumoniae is 6.4%; with Candida albicans, 2.5%; in the test with Cryptococcus neoformans it was -1.21%.

With `Cc1nnc2ccc(S(=O)(=O)N(Cc3cccc(Cl)c3)c3ccc(F)cc3)cn12`, the values for the Inhibition with Klebsiella pneumoniae, in the test with Candida albicans and in the test with Cryptococcus neoformans were 8%, 2.21% and -6.34%, respectively.

In the case of `Cc1nnc2ccc(S(=O)(=O)N(Cc3ccccc3F)c3ccc(Cl)cc3)cn12`, the Inhibition in the test on Klebsiella pneumoniae is -3.84%; with Candida albicans, 0.4%; in the test on Cryptococcus neoformans, -8.97%.

Take `COc1ccc(CNC(=O)CSc2nnc3c4cc(-c5ccc(OC)cc5)nn4ccn23)cc1`: the figures for the Inhibition in the test on Klebsiella pneumoniae, in the test on Candida albicans and with Cryptococcus neoformans were -0.91%, 1.93% and -6.67%, respectively.

Consider `CCCCOc1ccc(-c2cc3c4nnc(SCC(=O)Nc5c(C)cccc5C)n4ccn3n2)cc1`, for which the Inhibition in the test with Klebsiella pneumoniae is reported as 2.94%; in the test with Candida albicans, 28.25%; in the test with Cryptococcus neoformans, -13.35%.

On to `O=C(Cn1nc2c(Oc3ccc(Cl)cc3)nccn2c1=O)Nc1ccc2c(c1)OCO2`, for which the Inhibition in the test with Klebsiella pneumoniae is on record as 8.17%; in the test with Candida albicans, 2.32%; in the test with Cryptococcus neoformans it was -10.77%.

As to `Cc1cccc(C)c1NC(=O)Cn1nc2ccc(SCc3ccc(Cl)cc3)nn2c1=O`, the Inhibition in the test with Klebsiella pneumoniae was -2.95%; in the test on Candida albicans, 27.65%; in the test with Cryptococcus neoformans it was -10.13%.

On to `Cc1nnc2ccc(S(=O)(=O)N(Cc3ccccc3F)c3cccc(Cl)c3)cn12`, for which the Inhibition with Klebsiella pneumoniae is recorded as 8.99%; in the test with Candida albicans it was -0.66%; in the test on Cryptococcus neoformans, -11.57%.

Regarding `Cc1ccccc1Oc1nccn2c(=O)n(CC(=O)Nc3cc(F)ccc3F)nc12`, the figures for the Inhibition in the test with Klebsiella pneumoniae, in the test with Candida albicans and with Cryptococcus neoformans were 13.37%, -0.39% and -8.18%, respectively.

In the case of `COc1ccc(Cn2nc3ccc(-c4ccccc4)nn3c2=O)cc1F`, the Inhibition is listed as 8.32% with Klebsiella pneumoniae, 1.33% in the test with Candida albicans and -0.36% with Cryptococcus neoformans.

For the molecule `O=S(=O)(c1ccc2nncn2c1)N(Cc1ccccc1)c1ccc(F)c(F)c1`, the Inhibition is listed as 5.23% with Klebsiella pneumoniae, 3.55% in the test with Candida albicans and -6.45% in the test on Cryptococcus neoformans.

`O=C(CSc1nnc2c3cc(-c4ccc(F)cc4)nn3ccn12)NCc1ccc(Cl)cc1`: the results for the Inhibition in the test on Klebsiella pneumoniae, in the test with Candida albicans and in the test on Cryptococcus neoformans were 0.77%, 7.94% and -17.49%, respectively.

With `Cc1ccc(-c2ccc3nn(CC(=O)Nc4ccc(Br)cc4)c(=O)n3n2)cc1C`, the Inhibition is given as 12.28% in the test on Klebsiella pneumoniae, 10.19% with Candida albicans and -18.48% in the test with Cryptococcus neoformans.

As to `Cc1ccc(-c2ccc3nnc(CCC(=O)NCc4ccc(C(C)C)cc4)n3n2)cc1C`, the results for the Inhibition with Klebsiella pneumoniae, in the test on Candida albicans and in the test with Cryptococcus neoformans were 10.51%, 5.56% and -18.09%, respectively.

Take `COc1ccc(N(Cc2ccccc2F)S(=O)(=O)c2ccc3nnc(C)n3c2)cc1`: the Inhibition in the test with Klebsiella pneumoniae is recorded as 4.15%; in the test with Candida albicans it was -0.01%; in the test with Cryptococcus neoformans, -2.71%.

`CN(C(=O)Cn1nc2n(Cc3ccco3)c(=O)c3sccc3n2c1=O)c1ccccc1`: the Inhibition in the test on Klebsiella pneumoniae was -0.68%; with Candida albicans, 2.07%; in the test on Cryptococcus neoformans it was -9.74%.

On to `Cc1ccc(NC(=O)CSc2nnc3ccc(C(=O)Nc4cccc(F)c4)cn23)cc1F`, for which the values for the Inhibition in the test with Klebsiella pneumoniae, with Candida albicans and in the test on Cryptococcus neoformans were 6.03%, -0.33% and -4.6%, respectively.

For the molecule `C=Cc1ccc(CN(c2ccc(Cl)cc2)S(=O)(=O)c2cccn3c(C)nnc23)cc1`, the Inhibition is on record as 7.52% in the test on Klebsiella pneumoniae, 0.36% with Candida albicans and -8.75% with Cryptococcus neoformans.

As to `COc1cc(-c2nnc3c(=O)n(Cc4ccc(Cl)cc4)ccn23)cc(OC)c1OC`, the Inhibition in the test on Klebsiella pneumoniae is listed as 11.02%; in the test on Candida albicans it was -0.08%; with Cryptococcus neoformans, -21.41%.

For `N#Cc1ccccc1NC(=O)Cn1nc2c(Oc3ccccc3)nccn2c1=O`, the Inhibition is given as 2.81% in the test on Klebsiella pneumoniae, -0.12% in the test on Candida albicans and -5.65% with Cryptococcus neoformans.

`O=C(CSc1nnc2c(=O)n(Cc3ccc(F)cc3)ccn12)NCC1CCCO1` (stereo unspecified): the Inhibition with Klebsiella pneumoniae is 11.7%; in the test with Candida albicans, 1.72%; in the test with Cryptococcus neoformans, -16.29%.

As to `CC(C)c1nnc2c(=O)n(CC(=O)Nc3ccccc3)c3ccccc3n12`, the Inhibition is listed as 14.31% in the test with Klebsiella pneumoniae, 3.67% in the test on Candida albicans and -25.44% in the test on Cryptococcus neoformans.

For the molecule `COc1ccc(CCNC(=O)Cn2nc3c(N4CCOCC4)nccn3c2=O)cc1OC`, the Inhibition in the test with Klebsiella pneumoniae is 17.72%; in the test with Candida albicans, 2.21%; in the test with Cryptococcus neoformans it was -10.16%.

On to `Cc1ccccc1CN(c1ccc(C(C)C)cc1)S(=O)(=O)c1cccn2c(C)nnc12`, for which the Inhibition with Klebsiella pneumoniae is listed as 8.89%; in the test with Candida albicans, 4.49%; in the test on Cryptococcus neoformans, -10.58%.

Turning to `Cc1c(Cl)cccc1-n1ccn2c(=O)n(Cc3c(F)cccc3Cl)nc2c1=O`, the Inhibition in the test with Klebsiella pneumoniae is 1.26%; in the test on Candida albicans, 11.96%; in the test on Cryptococcus neoformans, -12.75%.
